A number with no mark means an inactive call. Activity calls are given as the source filed them. How the calls were made is not given here.
tested on: Aerobactin synthetase IucA (Klebsiella pneumoniae, hypervirulent); experiment: IucA enzyme inhibition, biochemical, LOPAC library, absorbance readout (AID 1346212); conditions: IucA enzyme assay, absorbance (OD) readout; hits give low values;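 tested at 8 µM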;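 further: 100% = no compound wells and 0% = no enzyme wells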

Compared with `CNc1ncnc2c1ncn2[C@@H]1O[C@H](CO)[C@@H](O)[C@H]1O`, `Nc1nc(SCc2ccc([N+](=O)[O-])cc2)c2ncn([C@@H]3O[C@H](CO)[C@H](O)C3O)c2n1` (stereo not given in full) is lower in remaining activity: 125% for the first, 107% for the second.

First: CN1[C@@H](CC(=O)c2ccccc2)CCC[C@H]1C[C@H](O)c1ccccc1
Second: Cc1cc(Cn2cnc3c2C[C@@H](C(=O)O)N(C(=O)C(c2ccccc2)c2ccccc2)C3)ccc1N
The remaining activity of the first is higher: 115% for the first, 112% for the second.

Compared with `CC[C@@H]1SC2(CCN(C)CC2)NC1=O`, `CCN1C(=O)C=CC1=O` is higher in remaining activity: 91.6% for the first, 102% for the second.

`N=c1c[n+](N2CCOCC2)[n-]o1` and `c1ccc2c(c1)CC(N1CCN(c3cccc4c3OCCO4)CC1)C2` are the same in remaining activity: 108% for the first, 108% for the second.

First: C[C@H](NC(=O)/C(C#N)=C/c1ccc(O)c(O)c1)c1ccccc1
Second: N#Cc1cc2nc(O)c(O)nc2cc1[N+](=O)[O-]
The remaining activity of the first is higher: 95.7% for the first, 86.8% for the second.

Compared with `C[C@]12C=CC(=O)C=C1CC[C@@H]1C2=CC[C@]2(C)[C@@H](C(=O)CN3CCN(c4cc(N5CCCC5)nc(N5CCCC5)n4)CC3)CC[C@@H]12`, `COc1cc2c(cc1OC)-c1cc(=Nc3c(C)cc(C)cc3C)n(C)c(=O)n1CC2` is lower in remaining activity: 102% for the first, 97.5% for the second.

First: CN(C)C(N)=NCCC[C@H](N)C(=O)O
Second: CC(O)C(O)[C@H]1CNc2nc(N)[nH]c(=O)c2N1 (stereo not given in full)
The remaining activity of the first is lower: 97.3% for the first, 102% for the second.

For `OC[C@H]1O[C@H]([S-])[C@H](O)[C@@H](O)[C@@H]1O.[Au+]`, the remaining activity was 66.7% (active).

— PubChem BioAssay
